Data: the supplement of paper PMC6555819

Key:
Assay in all cases: PBM binding z-score (relative to random genomic background probes); higher = stronger binding; sequences stand for … in GC…GCGATTGACAGCGTAGAATGAAGG
[1] = system: PPARg:RXRa DBDmut IVT, anti-RXR (DBD mutation: RXRa K156A/R161A, NR concentration 270 nM, RXRa partner concentration 90 nM)
How it was run: (§1)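 Custom Agilent 4×180K protein-binding microarrays carried double-stranded probes. Their 34-nt variable regions held direct-repeat seeds, single-nucleotide variants, half-site ablations and random human genomic background sequences. Arrays were incubated 1 h with ligand-free nuclear receptor dimers in PBS pH 7.4, 2% milk, 0.02% Triton X-100, 1 mM DTT, 0.2 mg/mL BSA and 0.4 mg/ml salmon testes DNA. Antibodies against each partner (one per run) detected binding, and scanned fluorescence was regression-normalized. Binding z-scores use random background probes as reference.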

[2] = system: PPARg:RXRa IVT, anti-PPARg (NR concentration 270 nM, RXRa partner concentration 90 nM)
How it was run: as §1

[3] = system: PPARg DBDmut:RXRa IVT, anti-PPARg (DBD mutation: PPARg1 K132A/R137A, NR concentration 270 nM, RXRa partner concentration 90 nM)
How it was run: as §1

[4] = system: PPARg DBDmut IVT, anti-PPARg (DBD mutation: PPARg1 K132A/R137A, NR concentration 270 nM)
How it was run: as §1

[5] = system: PPARg homodimer (NR concentration 180 nM)
How it was run: as §1

[6] = system: PXR:RXRa (NR concentration 270 nM, RXRa partner concentration 90 nM)
How it was run: as §1

[7] = system: PXR homodimer (NR concentration 270 nM)
How it was run: as §1

[8] = system: RARa:RXR (NR concentration 270 nM, RXRa partner concentration 90 nM)
How it was run: as §1

[9] = system: RARa homodimer (NR concentration 270 nM)
How it was run: as §1

[10] = system: RARb:RXRa (NR concentration 270 nM, RXRa partner concentration 90 nM)
How it was run: as §1

| Sequence | PBM binding z-score [1] | PBM binding z-score [2] | PBM binding z-score [3] | PBM binding z-score [4] | PBM binding z-score [5] | PBM binding z-score [6] | PBM binding z-score [7] | PBM binding z-score [8] | PBM binding z-score [9] | PBM binding z-score [10] |
| --- | --- | --- | --- | --- | --- | --- | --- | --- | --- | --- |
| GATACAGGGTCAAGGCCAGTGTACGCGTATTGAT | 2.53 | 3.95 | 0.493 | -0.124 | 2.17 | 3.97 | 0.209 | 4.47 | 0.237 | 4.41 |
| CACACAGGGTCAGCTAGGCCAGAGTAGGGACGGC | 0.553 | 2.09 | 0.463 | 0.562 | 2.14 | 2.06 | 0.13 | 3.32 | 0.53 | 4.09 |
| CTACCAAGGTGAACAAGGTCGTTTATTACTATTC | 2.67 | 2.5 | 0.494 | 0.322 | 1.29 | 3.07 | 2.38 | 2.12 | 0.698 | 2.26 |
| AGTCAAAGTTCACTAGGTAGCGTAAGATTCAGCT | 1.37 | 3.4 | 0.246 | 0.621 | 2.62 | 4.12 | 2.83 | 3.01 | 1.33 | 4.68 |
| TCAGACAGGTGAAGGTGACTCAGGTACGCAGTCG | 2.42 | 1.7 | 0.953 | 0.0936 | 0.74 | 0.711 | 0.325 | 0.812 | -0.0576 | 1.62 |
| ATCGAAAGGTCGAGGTGCGTATAGAGAAAGGGAA | -0.194 | 1.03 | 0.819 | 0.0547 | 1.09 | 2.33 | 0.0206 | 3.2 | 0.4 | 3.98 |
| AGCTCTAGGTAAAGATAGTTCAGTGAATGCAAAT | 2.67 | 1.19 | 0.745 | 0.441 | 0.456 | 0.84 | 0.602 | 0.3 | 1.11 | 0.525 |
| CAAACTAGCTCAAGAGGTCAAAGTCCGCTTCCCG | 0.982 | 2.06 | 0.545 | 0.408 | 2.37 | 5.37 | 1.87 | 5.13 | 1.34 | 3.96 |
| TTATATAGGTAAAGGTGAAAGTCGAACGATATGA | 5.88 | 6.52 | 3.04 | 2.82 | 2.08 | 0.997 | 0.227 | 1.74 | 0.54 | 1.88 |
| ATCTCTAGGTAAAGATAGTTCAATGAATGCAAAT | 2.11 | 1.74 | 1.55 | 1.22 | 0.945 | 1.65 | 1.02 | 0.946 | 1.4 | 1.07 |
| CCTACTGGTCCATCAGGTCATTGATATCAACGTT | 0.344 | 1.32 | 0.234 | 0.596 | 1.48 | 1.99 | 1.32 | 2.05 | 0.854 | 1.87 |
| GCTTACGGGTCAAAGGTTATAGCCTGAATAGAAT | 4.87 | 6.32 | 0.778 | 1.43 | 7.84 | 6.26 | 0.103 | 8.66 | -0.0748 | 4.65 |
